Data from PubChem BioAssay (Tox21).
Active and inactive are the calls of the source. Calls come from the whole dose curve; as a rule, active = well fitted curve in the direction sought with a large enough effect in the repeat runs; inconclusive = weak or mixed curves; inactive = flat fitted curve, though single readings scatter.

Experiment: qHTS assay to test for compound auto fluorescence at 535 nm (green) in HepG2 cell free culture (AID 720686)
Details: Cell-free medium, green autofluorescence 485/535 nm; series mostly up to 91.3 µM; fluorescence, % of fluorescein control: at the top concentration
Source text: U.S. Tox21 Program National Center for Advancing Translational Sciences [NCATS] NIH Chemical Genomics Center [NCGC] U.S. Environmental Protection Agency [EPA] National Institutes of Environmental Health Sciences [NIEHS] National Toxicology Program [NTP] U.S. Food and Drug Administration [FDA] Tox21 Assay Overview: Compound auto fluorescence often interferes with screening of the compound library against various biological targets and signaling pathways. Some of these compounds may have fluorophoric properties. Such properties may interfere with the assay outputs resulting in false positives and/or negatives. To decrease such complications and ensure the compound activities are relevant in terms of biological response, the Tox21 10K compound library was screened for auto fluorescence. From the fluorophores used as reporter signals in our screening assays, the auto fluorescence equivalencies of compounds against three fluorophores have been evaluated: Triamterene, Fluorescein and Rose Bengal sodium for blue, green and red fluorescence, respectively. The fluorescence intensities were measured using Excitation/Emission wavelengths at 405/460nm, 485/535nm and 540/590nm for blue, green and red labels, respectively. This assay includes the green fluorescence data.
Tox21 Assay Protocol Summary: 5 uL of culture medium (MEM containing 10% FBS) per well was dispensed into black wall/clear bottom 1536-well plates using a Multidrop Combi Dispenser (ThermoFisher Scientific, Waltham, MA). After 23 nL compound or DMSO vehicle was transferred into assay plate by a pintool work station (Kalypsys, San Diego, CA), fluorescence intensities in the assay plates were measured by an Envision (PerkinElmer, Shelton, CT) plate reader using three labels for measuring blue, green and red fluorescence at […] 460, 535 and 590nm respectively.
% is set by controls: 0 for no effect and ±100 for the full control effect.

Compound | Potency | fluorescence, % of fluorescein control
C[N+]1(C)[C@@H]2CC[C@H]1CC(OC(=O)C(CO)c1ccccc1)C2 (stereo not given in full) | inactive | 
CCO/N=C(\CC)C1=C(O)CC(c2c(C)cc(C)cc2C)CC1=O (stereo not given) |  | 0.446% (inactive)
CC(C)Br |  | -0.0085% (inactive)
C=C(C)C(=O)[O][Sn]([CH2]CCC)([CH2]CCC)[CH2]CCC |  | 0.0075% (inactive)
CN |  | -0.0069% [at 95.7 µM] (inactive)
CCOC(=O)Cc1ccccc1 |  | 0.0403% (inactive)
CSC1=N[C@@](C)(c2ccccc2)C(=O)N1Nc1ccccc1 |  | -0.0007% (inactive)
CC(=O)O.CC(=O)O.CC(=O)O.CC(=O)O.CC(=O)O.CC(=O)O.CC(=O)O.O.O.[Cr].[Cr].[Cr] |  | -0.0857% (inactive)
COC(=O)C(C)N(C(=O)c1ccco1)c1c(C)cccc1C (stereo not given) |  | 0.168% (inactive)
CC(O)C(=O)[O][Hg][c]1ccccc1 (stereo not given) |  | -0.0056% (inactive)
c1ccc2c(c1)cc1ccc3cccc4ccc2c1c34 |  | 0.0581% [at 95.7 µM] (inactive)
CC(C)N(C(=O)CCl)c1ccccc1 | inactive | 
CCCCON=O |  | 0.09% [at 95.7 µM] (inactive)
CCOP(=O)(OCC)Oc1nc(Cl)c(Cl)cc1Cl |  | -0.169% (inactive)
O=S(=O)(NS(=O)(=O)C(F)(F)F)C(F)(F)F |  | -0.0341% (inactive)
[O-][Cl+3]([O-])([O-])O |  | -0.0325% [at 95.7 µM] (inactive)
O.O.O.O=C([O-])[C@H]([O-])[C@@H]([O-])C(=O)[O-].O=C([O-])[C@H]([O-])[C@@H]([O-])C(=O)[O-].[K+].[K+].[Sb+3].[Sb+3] |  | 0.0213% (inactive)
CNN |  | -0.105% [at 95.7 µM] (inactive)
CCCCC(CC)COC(=O)OOC(C)(C)C (stereo not given) |  | -0.0061% (inactive)
CCC[CH2][Sn]([CH2]CCC)([CH2]CCC)[CH2]CCC |  | -0.0021% (inactive)

Compound | Potency | fluorescence, % of fluorescein control
Oc1ccc2[nH]cc(CCCCN3CC=C(c4ccccc4)CC3)c2c1 |  | 0.107% [at 46 µM] (inactive)
CCC(C)Br (stereo not given) |  | 0.002% [at 95.7 µM] (inactive)
O=C(Cl)c1ccccc1F |  | 0.0114% (inactive)
C=CCBr |  | 0.0633% [at 95.7 µM] (inactive)
CCC(OC(C)=O)C(CC(C)NC)(c1ccccc1)c1ccccc1 (stereo not given) |  | -0.121% [at 95.7 µM] (inactive)
CC(=O)[O-].CC(=O)[O-].CC(=O)[O-].[Sb+3] |  | 0.0057% [at 3.72 µM] (inactive)
c1ccc2nc(N3CCNCC3)ccc2c1 |  | -0.0396% [at 46 µM] (inactive)
CSC(C)(C)/C=N/O |  | -0.0029% (inactive)
CCC[CH2][Sn]([CH2]CCC)([O]C(C)=O)[O]C(C)=O |  | 0.0454% (inactive)
Cc1cnc2c(C(=O)O)c(Cl)ccc2c1 |  | -0.0013% (inactive)
[F][Sn]([c]1ccccc1)([c]1ccccc1)[c]1ccccc1 |  | 0.0186% (inactive)
N#Cc1c2ccccc2cc2ccccc12 |  | 0.0774% (inactive)
ClC1(Cl)C2(Cl)C3(Cl)C4(Cl)C(Cl)(Cl)C5(Cl)C3(Cl)C1(Cl)C5(Cl)C24Cl (stereo not given) |  | -0.17% (inactive)
Fc1ccc(C(OCCN2CCN(CCCc3ccccc3)CC2)c2ccc(F)cc2)cc1 |  | -0.0538% [at 46 µM] (inactive)
C#CCO |  | 0.0073% (inactive)
CO/N=C(/C1=NOCCO1)c1ccccc1Oc1ncnc(Oc2ccccc2Cl)c1F |  | 0.0701% (inactive)
COCCC#N |  | 0.146% (inactive)
CCC1(CC)C(=O)N=C(O)NC1=O |  | -0.12% (inactive)
CCC[CH2][Sn]([CH2]CCC)([CH2]CCC)[O][Sn]([CH2]CCC)([CH2]CCC)[CH2]CCC |  | -0.0002% [at 3.72 µM] (inactive)
CC[C@]1(O)CC[C@H]2[C@@H]3CCC4=CCCC[C@@H]4[C@H]3CC[C@@]21C |  | -0.0021% [at 46 µM] (inactive)
